# Hits are enriched below; roughly 19% of the tested compounds scored in any of these assays.
# HT1080NT lethal = kills 2HG-producing HT-1080-NT fibrosarcoma cells; 1.6% of 360,000 active; Potency, µM (titrated, usually from 46.1 µM), for inactives: at the top dose activity, negative = less viability, most hits filed as cytotoxic; HT-1080-NT fibrosarcoma viability, CellTiter-Glo ATP luminescence, 48 h;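 also: NT is the 2HG producing partner of a matched IDH1 knockdown line; potency is read from the fitted curve at half-maximal effect; 0% = DMSO-treated cells and -100% = media-only wells without cells; nearly all actives have a fitted effect of over 55% in size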
#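 HT-1080-NT fibrosarcoma cells (2HG-overproducing), 750 cells/well in RPMI with 5% FBS, dosed after 2 h and incubated 48 h at 37C. CellTiter-Glo luminescence normalized to DMSO and no-cell wells; concentration-response curves fitted and classed.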
# IL-1B inflam inh = blocks inflammasome-driven IL-1 beta release; activity change, % at 57.5 µM; AID 743279; 4.7% of 360,000 active; THP-1 LPS/ATP IL-1B secretion, AlphaLISA, 16 h; active compounds read low; in the data active = activity change below about -50%; inconclusive = mostly about -30% to -49%
#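 Secreted IL-1B measured by AlphaLISA bead assay after 16 h compound exposure of THP-1 cells; compounds (final up to 57.5 uM) added 1 h before LPS (250 ng/mL) and ATP (1.25 mM) stimulation; lower signal means less secretion.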
# HT1080 IDH1KD tx = kills HT-1080 cells with IDH1 knockdown; HT-1080 IDH1 knockdown viability, ATP luminescence, 48 h; Potency, µM (series often up to 46.1 µM), for the others: at the highest dose activity, negative = toxicity, hits mostly cytotoxic; 2% of 360,000 active;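 also: potency is read from the fitted curve at half-maximal effect; 0% = DMSO wells and -100% = cell-free medium wells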
#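 CellTiter-Glo luminescence after 48 h compound exposure at 37 degrees C of IDH1-knockdown HT-1080 cells in 5% FBS RPMI. %Activity scaled between DMSO wells and cell-free media wells, with curves fitted and assigned curve classes.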
# DT40 TDP1 no CPT = qHTS for Inhibitors of human tyrosyl-DNA phosphodiesterase 1 (TDP1): qHTS in cells in absence of CPT | DT40 Tdp1-/- hTDP1 cells, no CPT, ATP luminescence, 48 h | Potency, µM (top dose mostly 46.2 µM), without a hit: at the top dose activity change, negative = growth inhibition, usual class: inhibitors | 15% of 420,000 active | AID 686978, 2013; also: potency is read from the fitted curve at half-maximal effect; nearly all actives have a fitted effect of over 55% in size
#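 No-CPT arm: Tdp1-/-;hTDP1 DT40 cells (400/well) plus compounds, incubated ≥48 hr at 37 °C. Readout CellTiter-Glo luminescence.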
# DT40 TDP1 CPT = growth inhibition of DT40 Tdp1-/-;hTDP1 cells with camptothecin (screen for TDP1 inhibitors); Potency, µM (series often up to 46.2 µM), for the others: at the top dose activity change, negative = growth inhibition, usual class: inhibitors; chicken DT40 Tdp1-/-;hTDP1 cells + 20 nM CPT, ATP luminescence, 48 h; AID 686979; 12% of 420,000 active; also: potency is read from the fitted curve at half-maximal effect; nearly all actives have a fitted effect of over 55% in size
#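 Chicken DT40 Tdp1-/- cells complemented with human TDP1, 400 cells/well, exposed to compounds plus 20 nM camptothecin for at least 48 h at 37 C; viability read as ATP content by CellTiter-Glo luminescence.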
# An asterisk follows results filed as active; ? = inconclusive; nt = no result shown; + = active, no number; [ ] = remark or other dose. Unless noted, calls follow the shape of the dose curve; as a rule, active = well fitted curve in the direction sought with a large enough effect; inconclusive = small, poorly fitted or top-dose-only effect, or another doubt; inactive = no such curve, though single readings can be large; an effect the other way counts as inactive or inconclusive. Unless noted, % is scaled to controls: 0 for no effect and ±100 for the full control effect.
SMILES,HT1080NT lethal,IL-1B inflam inh,HT1080 IDH1KD tx,DT40 TDP1 no CPT,DT40 TDP1 CPT
COc1ccc(NC(=O)c2cc([N+](=O)[O-])ccc2N2CCCCC2)cc1,-18%,18,-20%,21µM*,21µM*
Clc1nc(-c2ccccc2)c2ccccc2n1,-2%,22,-4%,-2%,13%
CCOc1ccc(OCC(=O)N2CCOCC2)cc1,18%,-3,21%,3%,2%
COC(=O)c1cc(NC(=O)Cn2c(=O)cnc3ccccc32)cc(C(=O)OC)c1,8%,19,14%,-1%,-3%
Cc1ccc2c(Cl)cc(Cl)c(OCC(=O)O)c2n1,13%,3,-3%,1%,3%
Cc1ccc(CC(=O)NC2CCCc3ccccc32)cc1C (stereo unspecified),-12%,-1,0%,?,?
CC(O)(c1ccccc1)c1nc(-c2ccncc2)cs1 (stereo unspecified),+,-1,0%,?,4.1µM*
CCOC(=O)c1c(N)sc(C(=O)Nc2ccccc2F)c1C,9%,-13,4%,?,-17%
ClC(Cl)(Cl)c1nc(N/N=C/c2ccncc2)c2ccccc2n1,-3%,11,0%,?,-18%
Cc1ccc(C)c(NC(=O)c2ccccc2NS(=O)(=O)c2cc([N+](=O)[O-])ccc2C)c1,10µM*,?,13µM*,4.1µM*,3.3µM*
CC1Cc2cc(/C(O)=C3/C(=O)C(=O)N(CC4CCCO4)C3c3ccco3)ccc2O1 (stereo unspecified),10%,-1,16%,-25%,1%
COc1ccc(/C=N/NC(=O)c2ccc(CN3C(=O)c4cccc5cccc3c45)cc2)cc1O,?,16,-4%,?,?
CN1CCN(C(=O)/C(=C/c2cccs2)NC(=O)c2ccco2)CC1,12%,-18,15%,?,16%
CCCOc1cccc(C2c3c(oc4ccc(F)cc4c3=O)C(=O)N2c2nc(C)c(C(C)=O)s2)c1 (stereo unspecified),nt,nt,nt,15µM*,13µM*
O=S1(=O)c2cccc3cccc(c23)N1CCCN1CCN(c2ccc(F)cc2)CC1,nt,nt,nt,21µM*,?
C=CCNC(=O)/C(C#N)=C/c1ccccc1[N+](=O)[O-],-2%,-62*,1%,?,-19%
Cc1cc(Cl)ccc1NC(=O)CN1C(=O)C(=O)c2ccccc21,nt,nt,nt,4.1µM*,5.8µM*
CCCNC(=O)c1cc2c3ccccc3n(C)c2s1,-3%,3,-1%,-22%,-4%
COc1cccc2c1N1C(=O)c3c(C(=O)O)cccc3C1CC2(C)C (stereo unspecified),5%,10,1%,1%,0%
Cc1ccc(NC(=O)c2cnn3c(C(F)F)cc(-c4ccccc4)nc23)c(C)c1,nt,nt,nt,18µM*,-2%
CC(/C=C/c1ccccc1)=N\NC(=O)c1cc(C)[nH]n1,2%,20,5%,-12%,-24%
COc1ccccc1C(=O)Nn1c(C2CCC2)nc2ccccc2c1=O,-6%,9,?,?,13µM*
COc1c(C)cc(Br)cc1C(=O)Nc1cccc(-c2nc3ncccc3o2)c1,12%,-21,-3%,21µM*,21µM*
CC(=O)N1CCN(c2csc3ccc(Br)cc3c2=O)CC1,nt,nt,nt,?,-19%
CNS(=O)(=O)c1cc(-c2nnc(Nc3ccc(CC(N)=O)cc3)c3ccccc23)ccc1C,5%,0,2%,11%,-2%
SMILES,HT1080NT lethal,IL-1B inflam inh,HT1080 IDH1KD tx,DT40 TDP1 no CPT,DT40 TDP1 CPT
Cc1ccccc1Nc1c(-c2ccc(O)cc2)nc2c(C)cccn12,nt,nt,nt,?,16µM*
COc1cc(C(=O)NCC(c2ccc3c(c2)OCO3)N2CCOCC2)cc(OC)c1OC (stereo unspecified),nt,nt,nt,?,12µM*
COc1cc(NC(=O)CC[C@H]2O[C@@H](n3cnc4c(NC(=O)c5ccccc5)ncnc43)[C@H](O)[C@@H]2O)cc(OC)c1OC,5%,0,5%,-10%,2%
Cc1ccccc1-c1nnc(SCC(=O)NC2CCCC2)n1C,-1%,5,3%,-15%,2%
CC(C)C[C@H]1CN([C@@H](CC(C)C)CN2CCC[C@H]2CN2C(=O)C(=O)NC[C@@H]2Cc2ccc(O)cc2)C(=O)C(=O)N1CC1CCCCC1,2%,30,8%,29µM*,?
COc1cc(C(O)c2nc(-c3ccncc3)cs2)ccc1F (stereo unspecified),-21%,-9,?,23µM*,?
O=C(C[n+]1ccccc1)c1ccc(I)cc1,nt,nt,nt,?,-20%
COc1ccc(OCc2ccc(-c3nc(C#N)c(NCc4cccnc4)o3)o2)cc1,nt,nt,nt,18µM*,?
O=S(=O)(Cc1ccccc1Cl)NCc1ccccc1,-1%,13,5%,-6%,4%
c1cc2c3c(cccc3c1)NC1(CCCC1)N2,-7%,-10,-4%,-28%,?
COc1ccc(C(C)(O)c2nc(-c3ccc(F)c(Cl)c3)cs2)cc1 (stereo unspecified),?,29,?,?,?
O=C(Nc1ccc2c(c1)OCCO2)N1CCN(Cc2ccccc2)CC1,-5%,4,12%,-5%,-3%
Cc1c(CCOC(=O)c2cc([N+](=O)[O-])cc([N+](=O)[O-])c2)sc[n+]1CC(=O)c1ccccc1,0%,7,8%,0%,-25%
CCCCCNS(=O)(=O)c1ccc(N2CCCCS2(=O)=O)cc1,nt,nt,nt,18µM*,16µM*
COC(=O)C1=C(C)N(Cc2ccccc2)C(=NCCN2CCOCC2)N[C@H]1CCc1ccccc1,-1%,-18,-13%,23µM*,?
Cc1cc(C)n(S(=O)(=O)c2ccc(C)c(C)c2)n1,8%,0,9%,20%,2%
Cc1nn(CC(=O)NC(=O)NC2CCCCC2C)c(=O)c(C#N)c1C (stereo unspecified),5%,17,0%,?,?
COC(=O)c1ccc(-c2nc(O)c3cnccn23)cc1,10%,17,14%,4%,-19%
CCn1c2ccccc2c2cc(/C=C3\C=Cc4ccccc43)ccc21,nt,nt,nt,?,-20%
O=C(Nc1cc(N2CCOCC2)ncn1)c1ccc(F)cc1,-6%,-20,-26%,5.8µM*,-13%
CN(C)CCN1C(=O)c2cccc3cc([N+](=O)[O-])cc(c23)C1=O,10µM*,-102*,13µM*,0.26µM*,0.21µM*
O=c1c2ccccc2nc(/C=C/c2ccc([N+](=O)[O-])o2)n1CCCO,2.9µM*,-111*,2.9µM*,1.2µM*,0.58µM*

# Source: PubChem (National Center for Advancing Translational Sciences (NCATS))
